Drawing on PubChem BioAssay AID2732 (Emory University Molecular Libraries Screening Center, 2010), this text covers inhibition for 95 compounds.

Out of some 220,000 compounds screened, about 8,200 (3.7%) were called active. The sample as a whole holds a higher share of actives than the screen did. Unmarked numbers belong to inactive results.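 Rule for the calls: active = compounds that reduced the stress-induced luciferase reporter signal by more than about 70% of percent inhibition (limit read from the data); inactive = the rest.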

The experiment is described as follows: blockers of ER-stress CHOP reporter expression – cell-based, unfolded protein response, luciferase reporter, primary screen (AID 2732).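 Note: 0% = tunicamycin plus vehicle and 100% = wells without tunicamycin.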 To be noted: CHO-K1 CHOP-promoter luciferase, tunicamycin-induced, 15-18 h; at 10 µM; active compounds read high. (In a reporter assay the amount or activity of a reporter protein is the signal.)
The term inhibition denotes the drop in the measured response relative to a control, in per cent. Regarding `O=C(Nc1ccccc1)OCc1cc(-c2ccc(Cl)cc2)on1`, the inhibition is -15.4%.
Regarding `C#CCO[C@@H]1C[C@H](n2cnc3c(=O)[nH]c(NC(=O)C(C)C)nc32)O[C@@H]1CO`, the inhibition is -12.9%.
Then `COc1cccc(Nc2nc(N)c([N+](=O)[O-])c(NCc3ccco3)n2)c1`, with 38.9%; and `Cc1nc(SCC(=O)Nc2cc(C)on2)c2c3c(sc2n1)CCCC3`, with 97.7% (active).
With `OCC1(Cc2ccccc2C(F)(F)F)CCN(Cc2ccncc2)CC1` the figure was 1.13%; with `CCOn1c(SC(C)C)nc2ccccc2c1=O`, -9.05%.
Take `CCOC(=O)c1c(NC(=O)CSc2nnc(CNc3ccc(C)cc3C)o2)sc(C)c1C`: the inhibition is 80.7% (active).
Turning to `c1ccc(CCN2CN=C(Nc3nc4ccccc4o3)NC2)cc1`, the inhibition is 94.3% (active).
With `FC(F)(F)c1cccc(N/N=C/c2ccccc2)c1` the figure was 69%; with `O=C(C1CC1)N1CCN=C1SCc1ccc(Cl)cc1`, 5.04%.
With `C/C(=N\NC(=S)NC(C)C)c1ccc(C(C)(C)C)cc1` the figure was 72.1% (active); with `CC(C)=NN1C(=O)c2ccccc2NC1(C)C`, 2.15%.
In the case of `COc1ccc(NC2=CC(=S)NC(C)(C)C2)cc1`, the inhibition is 0.78%.
As to `O=C(NCCN1CCN(Cc2ccccc2)CC1)c1cc2c(=O)[nH]c3ccccc3c2s1`, the inhibition is 21.6%.
For `O=C(Nc1nnc(SCc2c(Cl)cccc2Cl)s1)C1CCCO1` (stereo not given), the inhibition is 18.8%.
Regarding `CCn1c(CNC(=O)c2ccco2)nnc1SCC(=O)Nc1cccc(F)c1`, the inhibition is -0.15%.
With `CC(=O)Nc1ccc(/C=C/C(=O)c2ccccc2)cc1` the figure was -42%; with `Cc1noc(C)c1-c1nc(CSc2ccc(Cl)cc2)no1`, 20.1%.
With `Cc1ccsc1/C=N/Nc1ccc(Cl)nn1` the figure was 65.5%; with `COc1ccc(Cn2c(C)c(C)c(C#N)c2NC(=O)Nc2ccc(F)cc2)cc1`, 94.3% (active); with `CC(C)c1cc(CN2CCOCC2)cc(C(C)C)c1O`, -5.16%.
Take `Cc1cc(C(=O)Nc2c(C)nn(Cc3ccccc3)c2C)on1`: the inhibition is 11.6%.
Consider `O=C(N/N=C\c1cc(Br)c(Br)o1)C1COc2ccccc2O1` (stereo not given), for which the inhibition was 6.22%.
For the compound `Cn1cnc([N+](=O)[O-])c1Sc1n[nH]c(N)n1`, the inhibition is -10.3%.
With `COc1ccc(CCN2C(=O)N(c3ccc(OC)cc3)C(=O)C2CC(=O)Nc2ccc(OC)cc2)cc1` (stereo not given) the figure was -32.7%; with `CC(C)(C)N1CC(c2nc3ccccc3n2Cc2ccc(F)cc2)CC1=O` (stereo not given), -17.7%; with `CN(C)NC(=O)c1csnc1-c1c(Cl)cccc1Cl`, -5.93%.
Then `O=C(CC12CC3CC(CC(C3)C1)C2)Nc1ccc2c(c1)COC2=O`, with 69.7%; and `CCOC(=O)c1c(NC(=O)c2ccc(Br)o2)sc2c1CCCC2`, with 22.6%; and `Cc1cc(C)cc(NS(=O)(=O)c2ccc(Oc3ncc(C(F)(F)F)cc3Cl)cc2)c1`, with 90.3% (active).
Then `Cc1ccc(C)c2c1cc(C)c1nnc(SCC(=O)Nc3cccc(C(=O)O)c3)n12`, with -9.73%; and `Nc1nc(Nc2ccccc2)nc(NCCO)c1[N+](=O)[O-]`, with -4.79%.
Regarding `CSCC[C@H](NC(=O)OC(C)(C)C)C(=O)N/N=C/c1cc2ccc(C)cc2nc1Cl`, the inhibition was 73.9% (active).
With `C#CCNc1ccc(C(=O)OCC)cc1` the figure was -15.6%; with `Cc1ccc(OCC(=O)N/N=C/c2ccncc2)cc1`, 10%.
Then `N#C/C(=C\c1ccc(-c2cccc([N+](=O)[O-])c2)o1)C(=O)NCCN1CCOCC1`, with 27.9%.
Then `O=C(NC1CC1)c1cccc(Br)c1`, with 20.9%.
Consider `COCC(=O)N=Nc1c(O)[nH]c2ccccc12`, for which the inhibition is -14.7%.
Take `CCCCC(CC)CNC(=O)C(=O)C1C(=O)Nc2ccccc21` (stereo not given): the inhibition was 86.7% (active).
For the compound `O=C(Nc1cc(C(F)(F)F)ccc1Cl)c1cc(C2CC2)on1`, the inhibition was 67%.
With `FC(F)(F)Oc1ccc(-c2cn3cccnc3n2)cc1` the figure was 2.48%; with `O=C(c1ccc(F)cc1)C1CCN(Cc2cn[nH]c2-c2ccccc2)CC1`, 15.6%; with `Nc1ccc(N=Nc2ccccc2Cl)c(N)n1`, -4.49%.
With `COc1ccc(NS(=O)(=O)c2ccc(NC(=S)NC(=O)/C=C/c3ccc(C)cc3)cc2)nn1` the figure was 95.5% (active); with `CC1=NNC(=O)C1CC(=O)N/N=C/c1ccncc1` (stereo not given), 9.24%; with `CCOC(=O)c1ccc(NC(=O)Cn2cnc3cc(C)c(C)cc32)cc1`, 55.6%.
With `O=C(COC(=O)c1ccc[nH]c1=O)Nc1ccc2c(c1)OC(F)(F)O2` the figure was -4.76%; with `CC(OC(=O)c1ccc(NS(=O)(=O)c2ccc3[nH]c(=O)[nH]c3c2)cc1)C(=O)Nc1cccc(Cl)c1Cl` (stereo not given), -9.73%.
Regarding `CC1CC(=O)Nc2ccccc2N1S(=O)(=O)c1cccs1` (stereo not given), the inhibition was 4.64%.
Then `O=C(NCc1ccccc1Cl)NC(=O)c1csc([N+](=O)[O-])c1`, with -5.11%; and `COc1ccc(C(C(=O)NC(C)(C)C)N(C(=O)Cn2nnc3ccccc32)c2ccc(C(C)=O)cc2)cc1O` (stereo not given), with -13.6%; and `O=C(Nc1ccc2c(c1)C(=O)OC2)Nc1cccc2ccccc12`, with 90.2% (active).
With `CSc1ccccc1NC(=O)CN(C)CC(=O)Nc1ccc(Cl)cc1[N+](=O)[O-]` the figure was 18.7%; with `O=C(c1ccc(Cl)c([N+](=O)[O-])c1)N1CCN(c2ccccc2)CC1`, -20.4%; with `COc1ccc(Nc2nc(Cl)nc(NCc3ccco3)n2)cc1`, 85% (active).
Then `Cc1[nH]nc(-c2ccc(OCc3cnn(-c4ccccc4)c3)cc2O)c1Oc1ccc(Cl)cc1`, with 51.5%; and `Brc1ccc(-c2nn[nH]n2)cc1`, with 6.83%.
Regarding `O=C(Nc1cc(C(F)(F)F)ccc1Cl)C(=O)N1CCCCC1`, the inhibition is 23.6%.
Take `O=C(CCc1ccccc1)Nc1ncc([N+](=O)[O-])s1`: the inhibition was -9.45%.
Then `CC(C)CCNC(=O)C1CCC(CNc2c(N3CCC(C)CC3)c(=O)c2=O)CC1` (stereo not given), with 1.09%.
Then `CCOC(=O)c1c(-c2ccc(C)cc2)csc1/N=C(\C)C1=C(O)c2ccccc2C1=O`, with 3.26%; and `Cn1cccc1/C=C1\SC(=O)N(CC(=O)Nc2ccc(F)cc2)C1=O`, with 72% (active); and `O=S(=O)(/N=C(/Nc1ccccn1)c1ccccc1)c1ccc(Cl)cc1`, with 8.33%.
`CCOCc1nnc(NC(=O)CSc2ccc(C)cc2)s1`: the inhibition was 12.8%.
`CCOC(=O)C1=C(CN2CCCCCC2)NC(=O)NC1c1cccc([N+](=O)[O-])c1` (stereo not given): the inhibition was -12.3%.
`CC1=NNC(=O)C1CCC(=O)N/N=C(\C)c1ccc(Cl)cc1` (stereo not given): the inhibition is 5.21%.
Consider `Cn1c(CC2Sc3ccccc3NC2=O)nnc1SCC(=O)c1ccc(Cl)cc1` (stereo not given), for which the inhibition was 11.3%.
Consider `O=S(=O)(NCc1ccco1)c1cnc(Cl)c(Cl)c1`, for which the inhibition is -45.5%.
`CN(C(=O)CCn1c(=S)oc2ccccc21)C1CCCCC1`: the inhibition was 4.79%.
For `CCn1c(SCC(=O)N/N=C/c2ccccc2OCC(=O)O)nnc1-c1ccc(C(C)(C)C)cc1`, the inhibition was 4.75%.
With `Cc1nnc(SCC(=O)N/N=C/c2cn(-c3ccccc3)nc2-c2ccc(F)cc2)n1-c1ccccc1` the figure was 97.1% (active); with `O=C(O)c1cccc(NC(=O)c2cc(-c3cccc(Cl)c3)nc3ccccc23)c1`, -25%; with `CCOc1ccc(-n2cnc3c(=O)[nH]c(N)nc32)cc1`, 8.78%.
With `COCCCn1c(-c2cccs2)nc2nc3ccccc3nc21`, the inhibition is -15%.
Take `O=C(NNc1cc(Cl)cc(Cl)c1)c1c(F)cccc1Cl`: the inhibition is 30.1%.
On to `Nc1c(C(=O)c2cccs2)sc2nsc(SCCN3CCCCC3)c12`, for which the inhibition is -55.6%.
Then `O=C(CSc1cccc2cccnc12)N/N=C/c1cccnc1`, with 42.7%; and `Cc1ccc(Cn2c(NC(=O)c3ccco3)nc3ccccc32)cc1`, with 80.3% (active).
Then `CCn1c(SCc2ccc(C)cc2)nnc1-c1nn(-c2ccccc2)ccc1=O`, with 28.9%; and `Cc1noc(C)c1/C=N/Nc1ccc2ccccc2n1`, with 16.5%; and `Cc1ccc(C(=O)c2c(NC(=O)c3ccccc3)sc(C)c2C)cc1`, with 53.1%.
Then `Cc1ccc(-n2c(SCC(=O)Nc3ccc4c(c3)OCO4)nnc2-c2ccoc2C)cc1`, with 79.8% (active); and `COc1ccccc1C(c1nnnn1CC1CCCO1)N1CCN(c2ccccc2)CC1` (stereo not given), with -9.42%.
Turning to `COc1ccc(OC)c(Nc2nc3ccccc3n3cnnc23)c1`, the inhibition was 24.5%.
Then `O=C(Nc1ccccc1N1CCCCC1)c1ccc2nccnc2c1`, with 79% (active).
`Cc1nnc(SCc2ccc(C(=O)c3ccc(Cl)cc3)o2)n1-c1ccccc1`: the inhibition is 24.9%.
For the compound `CC1(C)CC(=O)C=C(Nc2ccccc2)C1`, the inhibition is 5.42%.
With `Cc1cc2ccccc2n1CCC(=O)O` the figure was 6.98%; with `CC(C)C(c1nnnn1Cc1ccccc1)N1CCC(C(N)=O)CC1` (stereo not given), 76.1% (active).
Turning to `O=C1C=CC(=O)N1c1ccc(N2CCCCC2)cc1`, the inhibition was 94% (active).
As for `C/C=C(/C)C(=O)OC1Cc2c(ccc3ccc(=O)oc23)OC1(C)C` (stereo not given), the inhibition is 74.3% (active).
With `CC(C)c1c(O)nc(SCCOc2ccc(Cl)cc2)[nH]c1=O`, the inhibition was 4.19%.
Then `COc1ccc(-c2ccc(OC(=O)NC3CCS(=O)(=O)C3)cc2)cc1` (stereo not given), with 20.4%.
With `O=c1c(Cl)c(NCc2ccc(F)cc2Cl)cnn1C12CC3CC(CC(C3)C1)C2` the figure was 78.6% (active); with `COc1cccc(CNCCc2c[nH]c3ccccc23)c1OCc1ccccc1F`, 12.6%.
